Screening data: PubChem, National Center for Advancing Translational Sciences (NCATS)
Most compounds without a hit are left out; they make up all but 10% or so of the library.
FLuc inh: Photinus pyralis luciferase inhibition; Potency, µM (top dose mostly 115 µM), usual class: inhibitors; purified P. pyralis luciferase, luminescence, biochemical; 76,000 tested, 2.5% active; AID 1347043; P08659; further: nearly all actives have a fitted effect of over 65% in size
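Cell-free enzyme assay, 10nM P. pyralis luciferase, luciferin and ATP each at 10uM. Inhibition profiled over a 6-point titration, read as luminescence.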
GPT2 inh: GPT2 alanine aminotransferase inhibition | Recombinant GPT2, coupled pyruvate oxidase/HRP Amplex Red fluorescence | 100,000 tested, 0.25% active | Potency, µM (doses to about 57.7 µM), usual class: inhibitors | Q8TD30 | AID 1671188; further: nearly all actives have a fitted effect of over 60% in size
Target sequence (Q8TD30 whole entry, looked up): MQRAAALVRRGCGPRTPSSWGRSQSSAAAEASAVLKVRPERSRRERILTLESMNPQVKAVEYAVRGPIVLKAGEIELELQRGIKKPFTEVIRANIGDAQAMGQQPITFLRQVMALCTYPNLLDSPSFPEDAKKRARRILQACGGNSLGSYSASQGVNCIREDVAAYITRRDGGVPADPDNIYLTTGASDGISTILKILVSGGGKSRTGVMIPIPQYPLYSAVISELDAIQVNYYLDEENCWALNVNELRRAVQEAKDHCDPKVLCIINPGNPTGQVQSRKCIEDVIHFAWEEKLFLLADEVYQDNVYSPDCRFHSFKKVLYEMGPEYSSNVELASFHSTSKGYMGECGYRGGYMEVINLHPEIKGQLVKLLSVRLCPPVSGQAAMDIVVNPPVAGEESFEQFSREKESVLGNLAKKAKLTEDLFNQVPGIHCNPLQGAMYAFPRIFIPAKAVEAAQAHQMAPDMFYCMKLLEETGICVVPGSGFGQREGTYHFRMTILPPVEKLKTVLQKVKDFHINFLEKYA
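Fluorescence of coupled pyruvate oxidase/HRP/Amplex Red system (50uM Amplex, 30 min, dark) reports pyruvate formed by GPT2. Enzyme reaction: 10ng/uL GPT2, 2mM L-alanine, 250uM a-KG, 30 min room temperature, pH 7.5; 50uM AOA control.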
3T3 cytotox: NIH 3T3 cell cytotoxicity | 94,000 tested, 4.3% active | AID 1345082 | NIH 3T3 viability, CellTiter-Glo ATP luminescence, 48-72 h | Potency, µM (doses to about 96.7 µM), actives largely listed as inhibitors; further: nearly all actives have a fitted effect of over 55% in size
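Mouse fibroblast NIH 3T3 cells, 400 per well, received compound via pintool and were incubated for 48 or 72 hr prior to CellTiter-Glo ATP luminescence measurement.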
NPR1 antag: blocks ANP-stimulated signaling of human Npr1 receptor. P16066. HEK293 hNpr1 GloSensor cGMP, ANP-stimulated luminescence. Potency, µM (series often up to 46.3 µM), actives largely listed as inhibitors. 76,000 tested, 1.6% active. AID 1347048; calls by dose curve; further: nearly all actives have a fitted effect of over 60% in size
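HEK293 cells stably expressing human Npr1 and cGMP GloSensor pGS-40F, loaded 2 h with 2% GloSensor reagent, given compound 30 min at room temperature. Luminescence read before and 20 min after 0.1 nM hNppA.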
HEK293 tox: HEK 293 cell cytotoxicity; 94,000 tested, 6.6% active; HEK 293 viability, ATP luminescence (CellTiter-Glo), 48-72 h; Potency, µM (top dose mostly 115 µM), hits mostly inhibitors; further: nearly all actives have a fitted effect of over 60% in size
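ATP-coupled CellTiter-Glo luminescence served as viability read-out, recorded 10 min after reagent addition at room temperature. HEK 293 cells, 250 cells/well, had been incubated with pintool-transferred compound for 48 or 72 hr at 37 degree Celsius.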
Large screens that a line does not name were inactive. Unless noted, the call rests on the fitted dose curve; in most records, active means well fitted curve in the direction sought with a large enough effect; inconclusive means small, poorly fitted or top-dose-only effect, or another doubt; inactive means no such curve, though single readings can be large; an effect the other way counts as inactive or inconclusive.

CC(C)c1nc2c(c(-c3ccc(O)cc3)n1)CN(CC1CCCCC1)CC2	none
COc1ccc(CC(=O)N2CCCN(c3ccnc4ccnn34)CC2)cc1	HEK293 tox inconclusive (no result: FLuc inh, NPR1 antag)
COCCN1C(=O)CCC2(C(=O)NCc3ccc(Cl)cc3)CCCC=C12 (stereo not given)	none (no result: FLuc inh, NPR1 antag)
Cc1nn(-c2ccc(C(F)(F)F)cc2)c(C)c1[C@@H]1C=C[C@@H](NC(=O)c2cccnc2)C1	FLuc inh inconclusive, 3T3 cytotox 28.2µM, HEK293 tox inconclusive
COc1ccc(C(=O)Nc2ccc(-c3noc([C@@H]4CCCN4Cc4ccncc4)n3)cn2)cc1	FLuc inh inconclusive, 3T3 cytotox inconclusive, NPR1 antag 13µM, HEK293 tox inconclusive
Cc1cnc(C(=O)N2CCCC(c3nc(C4CCOCC4)no3)C2)cn1 (stereo not given)	none
CCn1cc(S(=O)(=O)N2CCCC2Cc2noc(-c3ccccc3)n2)cn1 (stereo not given)	3T3 cytotox inconclusive, HEK293 tox 44.7µM (no result: FLuc inh, NPR1 antag)
COc1ccccc1C(=O)N1CCn2c(nnc2-c2ccc(NC(C)=O)cc2)C1	HEK293 tox inconclusive (no result: FLuc inh, GPT2 inh, NPR1 antag)
Cn1c2c(c3ccccc31)CN(C(=O)Nc1ccc(Cl)cc1Cl)CC2	FLuc inh 25µM, 3T3 cytotox inconclusive, HEK293 tox inconclusive
O=C(NCc1ccc(F)cc1)c1noc(-c2ccc3c(c2)OCO3)n1	FLuc inh inconclusive
COc1ccc(CNC(=O)Cn2cccc2-c2nc(-c3ccccc3)no2)cc1	HEK293 tox inconclusive
O=C(c1ccc(Cl)nc1)N1CCC(C(=O)N2CCC(N3CCCC3=O)CC2)CC1	none (no result: FLuc inh, NPR1 antag)
COc1ccc(-c2ccc(C(=O)NCC(F)(F)F)c(Cl)c2)nn1	HEK293 tox inconclusive (no result: FLuc inh, GPT2 inh, NPR1 antag)
O=C1COc2ccc(-c3cn[nH]c3)nc2CN1Cc1ccccc1	3T3 cytotox 28µM, HEK293 tox inconclusive
CN(CCc1nc2ccc(Cl)cc2[nH]1)c1cc(C2CC(O)C2)nc(N)n1 (stereo not given)	none
COCCNc1ncccc1-c1noc([C@@H]2CCCN2CC(C)(C)C)n1	3T3 cytotox 50µM, HEK293 tox inconclusive
CCNCc1ccc(-c2ccc(Cl)cc2)o1	3T3 cytotox inconclusive, HEK293 tox inconclusive
CN1CCC(NC(=O)c2cccc3c2CCN3C(=O)C2CC2)CC1	none
CC(C)N1C(=O)C2(CCCCC2)C1C(=O)NCCCN1CCCc2ccccc21 (stereo not given)	3T3 cytotox inconclusive, HEK293 tox 79.4µM
Cc1nn(-c2ccccc2)c2c1C(C(C)C)N(C1CCN([S+](=O)([O-])c3c(C)noc3C)CC1)C2=O (stereo not given)	none (no result: FLuc inh, GPT2 inh, NPR1 antag)
CC(C)CCN1C(=O)CC[C@]2(C(=O)NCc3cccc(Cl)c3)CCCC[C@@H]12	3T3 cytotox inconclusive, HEK293 tox inconclusive
NCCN1C(=O)CO[C@H](c2ccc(NS(=O)(=O)c3ccccc3)cc2)[C@H]1CO	none
COc1ccc(CC(=O)N2CCCN(c3cc(-c4ccccc4)[nH]n3)CC2)cc1	GPT2 inh inconclusive, HEK293 tox inconclusive
O=C(O)COc1ccc(-c2nccc3c2C(=O)N(Cc2ccccc2)CC(COc2ccc(Cl)cc2)O3)cc1 (stereo not given)	FLuc inh 50.1µM, 3T3 cytotox inconclusive
O=C(NCc1ccccc1)C1CCCN(Cc2cccc(-c3ccsc3)c2)C1 (stereo not given)	3T3 cytotox 40µM, HEK293 tox inconclusive (no result: FLuc inh, GPT2 inh, NPR1 antag)
CC(=O)c1ccc(NC(=O)O[C@@H]2CO[C@H]3[C@@H]2OC[C@@H]3NC(=O)C2CC2)cc1	none
CCCCOC(=O)N1CCC(=O)N(C)C[C@H]2COc3cc(OC)ccc3[C@H]21	3T3 cytotox inconclusive (no result: FLuc inh, GPT2 inh, NPR1 antag)
CC(c1ccc(-c2ccc(N3CCN(C)CC3)nn2)cc1)N1CCCCC1 (stereo not given)	HEK293 tox inconclusive
CNC(=O)CCn1ncc2cc(OCc3ccccc3-c3cccc(OC)c3)ccc21	FLuc inh 44.7µM, 3T3 cytotox inconclusive, HEK293 tox 79.4µM
O=C1CCN(Cc2cccc(F)c2)CCCC(c2nc(-c3cccnc3)no2)CCN1 (stereo not given)	3T3 cytotox inconclusive, HEK293 tox 79.4µM
CN(C)c1cccc(-c2cnc(Nc3cncnc3)c3c2CCO3)c1	3T3 cytotox inconclusive, HEK293 tox inconclusive
Cc1noc2c(N3CCN(Cc4ccccc4)CC3)cc(-c3cccnc3)nc12	GPT2 inh inconclusive, 3T3 cytotox inconclusive, HEK293 tox 63µM
CC(C)(C)c1nnc2ccc(C(=O)NCC3CC3)cn12	none (no result: FLuc inh, NPR1 antag)
CCN(CC)Cc1nc(C2(O)CCN(Cc3ccccc3O)CC2)cs1	3T3 cytotox inconclusive
COc1ccccc1-c1cccc(CN2CCCC(C(=O)N3CCN(Cc4ccccc4)CC3)C2)c1 (stereo not given)	3T3 cytotox 35.5µM, HEK293 tox 39.8µM (no result: FLuc inh, NPR1 antag)
CN(C)c1cccc(C(=O)NC2CCCN(c3cc(-c4ccccc4)[nH]n3)C2)c1 (stereo not given)	FLuc inh 35µM, 3T3 cytotox inconclusive, HEK293 tox inconclusive
CC1(C(=O)NC2CC2)CCc2cnc(Nc3ccccc3)nc21 (stereo not given)	3T3 cytotox 28.2µM, NPR1 antag inconclusive, HEK293 tox 39.8µM
O=C1Cc2c(-c3ccccc3)n[nH]c2CN1CCc1ccncc1	3T3 cytotox inconclusive
CNC(=O)CCn1ncc2cc(OCc3ccccc3-c3ccsc3)ccc21	FLuc inh 50.1µM, 3T3 cytotox inconclusive, HEK293 tox 89.1µM
COc1cc(F)ccc1-c1nccc2c(=O)cc(N3CCOCC3)oc12	3T3 cytotox 44.7µM
OC[C@@H]1CNC[C@H]1C1CCN(Cc2ccc(Cl)c(F)c2)CC1	3T3 cytotox inconclusive, HEK293 tox 40µM
CN(C)C(=O)NCCNC(=O)c1ccc(-c2cccc(C(F)(F)F)c2)cc1	3T3 cytotox inconclusive, HEK293 tox 28µM (no result: FLuc inh, GPT2 inh, NPR1 antag)
CC1CCN(C(=O)CCc2nc(C3CCCN3C(=O)NC(C)C)no2)CC1 (stereo not given)	none (no result: FLuc inh, NPR1 antag)
COc1cccc(-c2cc3c(=O)n(CCNC(=O)COc4cccc(C)c4)ccn3n2)c1	FLuc inh 22µM, 3T3 cytotox inconclusive, NPR1 antag inconclusive, HEK293 tox inconclusive
O=C(Nc1ccccc1)N[C@H]1CO[C@H]2[C@@H]1OC[C@H]2OC(=O)Nc1ccccc1	FLuc inh 44.7µM, HEK293 tox inconclusive
O=C1CC2(CCN(Cc3ccsc3)CC2)Oc2ccccc21	FLuc inh 45µM, 3T3 cytotox inconclusive, HEK293 tox inconclusive
c1ccc2c(c1)CC(N1CCC(CN(Cc3ccc4nonc4c3)CC3CCCO3)CC1)C2 (stereo not given)	HEK293 tox inconclusive
CC(=O)N1CCN([C@H]2[C@@H]3OC[C@@H](O3)[C@@H](NC(=O)Nc3ccc(F)cc3)[C@@H]2O)CC1	none
COC(=O)c1sccc1NC(=O)N1CCCC1c1noc(COc2ccc(F)cc2)n1 (stereo not given)	3T3 cytotox inconclusive, HEK293 tox inconclusive
O=C(Cn1ccn2nc(-c3ccccc3)c(CO)c2c1=O)Nc1cccc(C(F)(F)F)c1	HEK293 tox inconclusive
COc1cccc(CN2C(=O)OC3(CCN(Cc4c[nH]c5ccccc45)CC3)C2(C)c2cccnc2)c1 (stereo not given)	3T3 cytotox 32µM, HEK293 tox inconclusive
